Test [1] deals with Serine/threonine-protein kinase 26 (Homo sapiens) (UniProt Q9P289). The settings on record: at 1 µM.
For test [2], the target named is Serine/threonine-protein kinase PAK 1 (Homo sapiens) (UniProt Q13153). Particulars: at 0.1 µM.
The target is the same in test [3]. Particulars: at 1 µM.
For test [4], the target named is Serine/threonine-protein kinase PAK 2 (Homo sapiens) (UniProt Q13177). The settings on record: at 0.1 µM.
The target is the same in test [5]. Particulars: at 1 µM.
Test [6] addresses Serine/threonine-protein kinase PAK 3 (Homo sapiens) (UniProt O75914). The settings on record: at 0.1 µM.
Test [7] has the same target. The settings on record: at 1 µM.
In test [8] the target is Serine/threonine-protein kinase PAK 5 (Homo sapiens) (UniProt Q9P286). The settings on record: at 0.1 µM.
Chain of Serine/threonine-protein kinase PAK 5 (Homo sapiens) (Q9P286 whole entry, looked up): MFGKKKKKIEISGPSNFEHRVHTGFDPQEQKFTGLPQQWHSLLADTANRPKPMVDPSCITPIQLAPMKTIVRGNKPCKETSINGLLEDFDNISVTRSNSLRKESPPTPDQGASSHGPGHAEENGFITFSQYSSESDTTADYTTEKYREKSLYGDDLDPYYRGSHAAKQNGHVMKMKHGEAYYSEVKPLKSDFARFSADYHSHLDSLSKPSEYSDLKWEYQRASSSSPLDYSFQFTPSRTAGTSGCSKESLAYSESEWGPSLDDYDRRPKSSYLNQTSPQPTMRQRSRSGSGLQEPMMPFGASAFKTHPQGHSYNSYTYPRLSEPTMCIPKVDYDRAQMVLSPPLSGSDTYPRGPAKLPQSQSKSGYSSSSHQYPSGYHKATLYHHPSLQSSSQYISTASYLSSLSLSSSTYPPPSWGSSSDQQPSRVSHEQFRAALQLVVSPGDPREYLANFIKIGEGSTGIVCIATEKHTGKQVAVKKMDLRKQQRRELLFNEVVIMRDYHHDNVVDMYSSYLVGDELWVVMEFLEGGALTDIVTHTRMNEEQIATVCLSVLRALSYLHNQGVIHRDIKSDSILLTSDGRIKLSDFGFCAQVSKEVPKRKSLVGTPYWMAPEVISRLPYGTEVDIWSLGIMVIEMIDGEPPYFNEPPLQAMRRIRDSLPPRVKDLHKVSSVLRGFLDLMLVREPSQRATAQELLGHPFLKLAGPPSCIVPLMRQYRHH
The target is the same in test [9]. Particulars: at 1 µM.
Test [10] has as its target Serine/threonine-protein kinase PAK 6 (Homo sapiens) (UniProt Q9NQU5). Particulars: at 0.1 µM.
Test [11] shares this target. Particulars: at 1 µM.
For test [12], the system named is Tyrosine-protein kinase ABL1 (Homo sapiens), P00519 [E255K]. The settings on record: at 0.1 µM.
The test system is the same in test [13]. The settings on record: at 1 µM.
The subject of test [14] is Tyrosine-protein kinase ABL1 (Homo sapiens), P00519 [H396P]. The settings on record: at 0.1 µM.
For test [15] the test system is unchanged. Particulars: at 1 µM.
Test [16] has as its system Tyrosine-protein kinase ABL1 (Homo sapiens), P00519 [M351T]. The settings on record: at 0.1 µM.
Test [17] shares this test system. Particulars: at 1 µM.
Test [18] relates to Tyrosine-protein kinase ABL1 (Homo sapiens), P00519 [Q252H]. The settings on record: at 0.1 µM.
Test [19] has the same test system. The settings on record: at 1 µM.
The subject of test [20] is Tyrosine-protein kinase ABL1 (Homo sapiens), P00519 [T315I]. Particulars: at 0.1 µM.

Chain of Serine/threonine-protein kinase PAK 3 (Homo sapiens) (O75914 whole entry, looked up): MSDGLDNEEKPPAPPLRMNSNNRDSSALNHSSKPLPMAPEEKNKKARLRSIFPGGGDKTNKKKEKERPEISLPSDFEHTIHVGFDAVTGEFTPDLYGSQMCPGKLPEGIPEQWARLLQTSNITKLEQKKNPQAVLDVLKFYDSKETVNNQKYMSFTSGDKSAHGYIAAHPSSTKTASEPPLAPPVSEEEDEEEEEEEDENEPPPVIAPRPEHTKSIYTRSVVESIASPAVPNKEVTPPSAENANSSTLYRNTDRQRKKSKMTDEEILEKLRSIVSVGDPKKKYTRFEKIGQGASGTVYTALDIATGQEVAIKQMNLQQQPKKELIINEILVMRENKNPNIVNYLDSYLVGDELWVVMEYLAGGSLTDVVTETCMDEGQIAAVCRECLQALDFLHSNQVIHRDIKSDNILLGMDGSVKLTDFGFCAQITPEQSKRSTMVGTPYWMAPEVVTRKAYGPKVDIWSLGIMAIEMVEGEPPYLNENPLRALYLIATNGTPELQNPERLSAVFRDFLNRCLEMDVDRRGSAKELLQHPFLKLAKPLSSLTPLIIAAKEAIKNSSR
Chain of Serine/threonine-protein kinase 26 (Homo sapiens) (Q9P289 2-416 limits assumed): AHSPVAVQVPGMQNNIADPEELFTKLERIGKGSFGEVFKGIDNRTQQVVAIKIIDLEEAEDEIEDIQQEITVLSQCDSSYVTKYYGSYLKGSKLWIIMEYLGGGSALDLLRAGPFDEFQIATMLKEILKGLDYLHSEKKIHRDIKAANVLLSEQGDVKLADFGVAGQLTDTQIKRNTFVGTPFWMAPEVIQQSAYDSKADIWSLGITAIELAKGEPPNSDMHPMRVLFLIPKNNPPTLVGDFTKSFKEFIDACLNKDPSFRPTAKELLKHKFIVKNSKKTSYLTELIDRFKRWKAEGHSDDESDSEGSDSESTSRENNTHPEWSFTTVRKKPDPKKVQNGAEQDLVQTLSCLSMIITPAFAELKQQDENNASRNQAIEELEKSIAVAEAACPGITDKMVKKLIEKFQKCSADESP
Chain of Serine/threonine-protein kinase PAK 6 (Homo sapiens) (Q9NQU5 whole entry, looked up): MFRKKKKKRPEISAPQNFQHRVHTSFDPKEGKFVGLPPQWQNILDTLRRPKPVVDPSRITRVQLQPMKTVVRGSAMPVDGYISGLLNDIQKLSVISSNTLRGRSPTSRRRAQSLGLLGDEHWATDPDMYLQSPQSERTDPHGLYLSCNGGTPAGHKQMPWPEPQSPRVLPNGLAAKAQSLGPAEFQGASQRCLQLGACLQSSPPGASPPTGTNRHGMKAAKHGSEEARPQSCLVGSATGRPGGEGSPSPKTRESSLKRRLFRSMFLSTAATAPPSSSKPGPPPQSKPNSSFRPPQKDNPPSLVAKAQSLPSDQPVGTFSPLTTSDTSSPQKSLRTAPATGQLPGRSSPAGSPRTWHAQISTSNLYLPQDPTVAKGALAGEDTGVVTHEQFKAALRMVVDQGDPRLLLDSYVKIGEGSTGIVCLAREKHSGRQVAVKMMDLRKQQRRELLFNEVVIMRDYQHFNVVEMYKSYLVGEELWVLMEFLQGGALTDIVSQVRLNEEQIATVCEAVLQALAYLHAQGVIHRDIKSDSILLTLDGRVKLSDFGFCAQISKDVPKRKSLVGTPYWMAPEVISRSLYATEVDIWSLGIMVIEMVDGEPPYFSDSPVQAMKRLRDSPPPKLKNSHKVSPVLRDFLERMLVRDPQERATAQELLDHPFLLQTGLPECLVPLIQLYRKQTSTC
Chain of Serine/threonine-protein kinase PAK 1 (Homo sapiens) (Q13153 whole entry): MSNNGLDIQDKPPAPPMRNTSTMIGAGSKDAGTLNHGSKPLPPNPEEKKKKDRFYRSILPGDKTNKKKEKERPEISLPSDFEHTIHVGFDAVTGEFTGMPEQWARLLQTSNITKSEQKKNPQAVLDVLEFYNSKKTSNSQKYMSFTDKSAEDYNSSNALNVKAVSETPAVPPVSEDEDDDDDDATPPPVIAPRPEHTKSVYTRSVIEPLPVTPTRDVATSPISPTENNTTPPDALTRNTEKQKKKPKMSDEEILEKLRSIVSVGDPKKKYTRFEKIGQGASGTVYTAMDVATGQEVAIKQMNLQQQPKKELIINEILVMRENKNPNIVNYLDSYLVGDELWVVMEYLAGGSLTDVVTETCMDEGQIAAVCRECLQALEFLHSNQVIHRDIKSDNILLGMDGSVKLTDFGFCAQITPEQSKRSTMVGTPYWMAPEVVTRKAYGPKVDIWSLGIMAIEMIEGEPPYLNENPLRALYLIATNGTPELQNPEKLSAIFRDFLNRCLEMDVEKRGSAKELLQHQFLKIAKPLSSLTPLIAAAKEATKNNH
Chain of Serine/threonine-protein kinase PAK 2 (Homo sapiens) (Q13177 whole entry): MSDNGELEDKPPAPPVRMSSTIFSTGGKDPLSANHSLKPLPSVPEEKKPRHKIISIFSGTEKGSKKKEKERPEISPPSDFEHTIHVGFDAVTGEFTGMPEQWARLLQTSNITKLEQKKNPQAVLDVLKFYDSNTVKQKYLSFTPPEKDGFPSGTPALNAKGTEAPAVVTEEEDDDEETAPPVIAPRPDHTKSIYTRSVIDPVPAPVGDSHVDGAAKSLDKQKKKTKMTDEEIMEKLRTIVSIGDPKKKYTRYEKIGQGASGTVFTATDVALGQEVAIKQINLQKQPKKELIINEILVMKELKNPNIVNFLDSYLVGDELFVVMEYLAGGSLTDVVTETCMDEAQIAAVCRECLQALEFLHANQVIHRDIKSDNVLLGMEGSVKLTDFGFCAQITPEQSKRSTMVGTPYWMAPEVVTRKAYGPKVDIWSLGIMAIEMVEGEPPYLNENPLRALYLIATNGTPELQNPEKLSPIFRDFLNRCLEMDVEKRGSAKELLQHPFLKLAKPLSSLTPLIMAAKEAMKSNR

Consider `COc1cccc(-n2ncc3c(N/N=C/c4ccc(F)cc4)ncnc32)c1`, for which the inhibition was -2.12% in test [1]; 4.83% in test [2]; 7.12% in test [3]; 2.32% in test [4]; 2.24% in test [5]; 4.66% in test [6]. Besides, the inhibition was determined as 4.91% in test [7]; 9.72% in test [8]; 5.66% in test [9]; 3.88% in test [10]; 5.5% in [11]; 44.1% in test [12]. Also, the inhibition in [13] was 79.3%; in test [14], 51.2%; in test [15] it was 84.5%; in test [16], 51.7%; in [17] it was 85.4%; in [18], 63.6%. The inhibition in test [19] stood at 88.8%; in test [20], 12.8%.
Consider `COc1ccc(CNC(=O)c2ccc(-c3cc(-c4nnc(C)o4)ccc3C)cc2)cc1`, for which the inhibition was 4.31% in test [1]; 5.02% in [2]; 5.86% in test [3]; 0.61% in test [4]; 0.95% in [5]; 1.81% in test [6]. Moreover, the inhibition in [7] was found to be 3.19%; in test [8], 8.37%; in test [9] it was 8.19%; in test [10], 5.26%; in test [11], 11.5%; in test [12] it was 2.05%. In addition, the inhibition in test [13] came out at 0.78%; in test [14] it was 2.7%; in test [15] it was 4.47%; in [16], 2.42%; in test [17] it was 5.1%; in test [18], 1.38%. Also, the figures for the inhibition in test [19] and in test [20] were 4.42% and 0.75%, respectively.
Consider `Nc1nc(-c2ccc(F)cc2)c(-c2ccc3ncccc3n2)s1`, for which the inhibition is 9.07% in test [1]; 6.29% in test [2]; 6.35% in test [3]; 1.67% in test [4]; 2.07% in [5]; 5.1% in [6]. For the same molecule, the inhibition is 5.56% in [7]; 2.84% in test [8]; 4.21% in test [9]; 1.6% in test [10]; -1.32% in test [11]; 6.26% in test [12]. The inhibition in test [13] came to 16.1%; in test [14], 6.76%; in test [15], 24.2%; in [16], 2.61%; in test [17], 20.2%; in test [18], 6.38%. Moreover, the results for the inhibition in [19] and in test [20] were 25.9% and 5.1%, respectively.
Consider `O=C(Nc1n[nH]c2cc(-c3ccc(F)cc3)ccc12)C1CC1`, for which the inhibition in [1] is -1.27%; in test [2] it was 5.64%; in test [3], 5.57%; in test [4], 1.33%; in test [5], 0.78%; in test [6], 3.25%. Besides, the inhibition was 3.1% in test [7]; 4.4% in test [8]; -1.87% in test [9]; 2.33% in test [10]; -5.36% in test [11]; 9.03% in test [12]. Besides, the inhibition in [13] was found to be 23.3%; in test [14] it was 11.3%; in test [15], 46.6%; in test [16] it was 11.5%; in [17], 55.2%; in test [18], 7.91%. The inhibition in test [19] is 33.9%; in test [20] it was 19.5%.
For the molecule `CC(C)(CO)CNC(=O)c1ccc2c(c1)/C(=N/Nc1ccc(S(N)(=O)=O)cc1)C(=O)N2`, the inhibition in test [1] was 7.27%; in test [2], 3.17%; in test [3] it was 3.48%; in test [4], -1.4%; in test [5], -0.42%; in test [6], -1.02%. For the same molecule, the inhibition in [7] was 0.96%; in test [8], -0.42%; in [9], 0.12%; in [10], 2.03%; in test [11] it was 1.5%; in [12], -0.35%. The inhibition in test [13] was 9%; in test [14] it was -2.04%; in [15] it was 9.98%; in test [16], -0.43%; in test [17] it was 9.9%; in test [18] it was -0.04%. Besides, the inhibition in [19] was 9.08%; in test [20], -2%.
For `COc1ccc(-c2oc3ncnc(N)c3c2-c2ccc(NC(=O)Nc3cc(C(F)(F)F)ccc3F)cc2)cc1`, the inhibition came out at 0.01% in test [1]; 6.65% in test [2]; 5.48% in test [3]; 3.2% in [4]; 3.66% in [5]; 4.72% in [6]. Further, the inhibition amounted to 4.39% in [7]; 16.8% in test [8]; 0.17% in test [9]; 2.23% in [10]; 11% in test [11]; 3.15% in test [12]. In addition, the inhibition came to 22.9% in [13]; 10.3% in test [14]; 58.2% in [15]; 34.6% in test [16]; 76.4% in test [17]; 33.6% in test [18]. In addition, the inhibition was found to be 76.2% in [19] and 21.9% in test [20].
With `Nc1nc(-c2cccc(Cl)c2)c(-c2ccc3ncccc3n2)s1`, the inhibition in [1] was -1.1%; in test [2] it was 6.12%; in test [3] it was 6.28%; in [4], 2.17%; in test [5] it was 1.78%; in test [6] it was 3.01%. The inhibition in test [7] was 6.05%; in [8], 1.62%; in test [9], -3.64%; in [10] it was 3.19%; in test [11], -0.98%; in [12], 3.98%. Further, the inhibition in [13] came to 11.2%; in test [14] it was 7.52%; in test [15] it was 19.9%; in [16], 3.37%; in test [17] it was 20.2%; in test [18], 6.97%. In addition, the inhibition in [19] was found to be 16.9%; in test [20], 3.18%.
As for `COC(=O)Nc1nc2ccc(S(=O)(=O)c3ccc(NC(=O)Nc4cc(C(F)(F)F)ccc4F)cc3)cc2[nH]1`, the inhibition was -2.57% in test [1]; 5.36% in test [2]; 4.48% in test [3]; 2.17% in [4]; 1.9% in test [5]; 2.62% in [6]. For the same molecule, the inhibition is 3.11% in test [7]; -4.37% in test [8]; -3.51% in test [9]; -3.27% in test [10]; -4.19% in test [11]; 1.6% in test [12]. Further, the inhibition in test [13] is -0.55%; in test [14], 2.6%; in test [15] it was -0.47%; in test [16] it was 0.84%; in test [17], 3.17%; in test [18], 2.16%. Further, the inhibition came out at 4.69% in test [19] and 2.49% in test [20].
Regarding `CCN(CC)S(=O)(=O)c1ccc(OC)c(Nc2ncc(-c3ccccc3)o2)c1`, the inhibition was 2.13% in test [1]; -1.78% in test [2]; 3.9% in test [3]; -0.97% in [4]; 0.12% in test [5]; 0.22% in [6]. In addition, the inhibition in test [7] was 1.76%; in test [8], 8.61%; in test [9], -0.8%; in test [10], 5.19%; in test [11], 4.66%; in test [12] it was 1.69%. The inhibition is 28.2% in [13]; 4.61% in [14]; 32.8% in [15]; 6.41% in [16]; 38.4% in test [17]; 5.31% in test [18]. The inhibition in test [19] turned out to be 38.5%; in test [20], 1.63%.

Values taken from ChEMBL document CHEMBL1961873, “Compounds: GSK PKIS; Assays: Nanosyn kinase panel” (2012).
